Sampled rows, rich in hits. Any-hit rate of the full collection: about 31%.
CYP2C9 act – increases human cytochrome P450 2C9 activity. P11712. recombinant CYP2C9, luciferin-H conversion, luminescence; hits give high values; factor 1 = untreated enzyme, 0 = blocked. activation factor at 5 µM. hit rate 1.4% among 96,000. AID 1024;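 active = activation factor of 2 or more for CYP2C9 at a 5 µM dose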;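 note: 0 = sulfaphenazole-blocked wells and 1 = vehicle-only wells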
CYP2C19 inh – human CYP2C19 inhibition | CYP2C19 Supersomes, luciferin-H EGE luminescence, 30 min | P33261 | inhibition, % at 5 µM | hit rate 21% among 96,000;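 active = CYP2C19 inhibition above a set limit at 5 µM in the primary screen, cut at about 50% in these data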;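 note: plate controls were negative control wells for no effect and 2.5 mM tranylcypromine positive control for full effect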
Target sequence (P33261 whole entry, looked up): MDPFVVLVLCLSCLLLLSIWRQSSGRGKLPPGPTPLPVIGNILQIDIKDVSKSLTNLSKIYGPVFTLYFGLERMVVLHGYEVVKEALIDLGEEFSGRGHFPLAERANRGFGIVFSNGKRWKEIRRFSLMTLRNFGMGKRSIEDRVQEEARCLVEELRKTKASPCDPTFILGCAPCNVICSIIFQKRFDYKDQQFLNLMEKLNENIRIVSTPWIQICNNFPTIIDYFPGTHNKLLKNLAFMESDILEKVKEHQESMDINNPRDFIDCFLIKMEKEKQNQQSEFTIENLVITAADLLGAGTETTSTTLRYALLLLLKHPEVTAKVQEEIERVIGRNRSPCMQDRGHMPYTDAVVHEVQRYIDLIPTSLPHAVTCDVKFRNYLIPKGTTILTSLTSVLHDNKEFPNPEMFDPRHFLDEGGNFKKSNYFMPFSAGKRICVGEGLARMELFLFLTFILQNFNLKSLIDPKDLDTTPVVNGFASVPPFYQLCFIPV
CYP2C9 inhib – inhibitors of human CYP2C9. P11712. CYP2C9 Supersomes, luciferin-H conversion, luminescence. inhibition, % at 5 µM. hit rate 20% among 96,000. AID 777;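 active = blocking of liver enzyme CYP2C9 beyond about 50% at 5 µM, limit read from the data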
CYP2C19 activ – cytochrome P450 2C19 (human) activation. P33261. recombinant CYP2C19, luciferin-H EGE luminescence; hits give high values; 0 = fully inhibited enzyme, 1 = untreated enzyme. activation factor at 5 µM. 96,000 tested, under 10 active;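 active = activation factor of at least 2 at 5 µM in the primary screen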;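 note: 0 = wells with 2.5 mM tranylcypromine and 1 = vehicle-only wells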
An asterisk follows results filed as active.

SMILES | CYP2C9 act | CYP2C19 inh | CYP2C9 inhib | CYP2C19 activ
NC(=O)CSc1nnc(Cc2ccc3c(c2)OCO3)n1C1CCCCC1 | 1.1 | 22.6 | -8.1 | 0.8
O=C(CNS(=O)(=O)c1ccc(C(=O)N2CCCCC2)cc1)N1CCCCC1 | 1.2 | 5.3 | -16.5 | 0.9
O=C(CSc1nnc2scc(-c3ccc(Cl)cc3)n12)NCc1ccco1 | 0.6 | 56.4* | 38.2 | 0.4
CC(C)NC(=O)COC(=O)c1ccc(Cl)c(S(=O)(=O)N2CCCC2)c1 | 1.1 | -4.5 | -10.6 | 1
COc1ccc(C2Nc3ccccc3C(=O)N2Cc2ccco2)cc1COc1ccc([N+](=O)[O-])cc1 (stereo not given) | 0 | 39.2 | 96.4* | 0.6
N=c1c2c3c(sc2nc2n1CCC2)CCCC3 | 1.1 | -17.5 | -5.9 | 1.2
O=C(CN1C(=O)c2ccccc2S1(=O)=O)NCc1ccccn1 | 1.1 | 4.1 | -7.6 | 1
Cc1cc(=O)[nH]c(Sc2c(-c3ccccc3)c3ccccc3[nH]c2=O)n1 | 0.9 | 23.2 | 5.6 | 0.8
Cc1cc2c(c(C)nn2-c2ccccc2)c(=O)o1 | 0.6 | 56.1* | 38.9 | 0.4
COc1cc(S(=O)(=O)N2CCC(O)(c3cccc(C(F)(F)F)c3)CC2)ccc1-n1cnnn1 | 0.4 | 31.5 | 63.9* | 0.7
C=CCNc1nc2ccccc2nc1NS(=O)(=O)c1cccs1 | 0.1 | -2.2 | 92.9* | 1
CCN(CC)S(=O)(=O)c1ccc(Cl)c(C(=O)Nc2nnc(C)s2)c1 | 0.2 | -6.6 | 80.5* | 1.1
CC(=O)NC(Cc1c[nH]c2ccccc12)C(=O)OCC(=O)Nc1cc(C)on1 (stereo not given) | 0.2 | 87.2* | 84.1* | 0.1
N#Cc1c(-c2ccccc2)c(-c2ccccc2)n(Cc2ccco2)c1NC(=O)c1cccs1 | 0.4 | 49.7 | 64.3* | 0.5
COc1ccc(CCNC(=O)Cn2nnc(-c3ccccc3F)n2)cc1OC | 0.4 | 20.9 | 64.7* | 0.8
CCOC(=O)c1cc(C#N)c(NCc2ccccc2)nc1C | 0.7 | 6.1 | 25.1 | 0.9
CCOCCOCN(C#N)c1nc(OC)nc(N(C)C)n1 | 1.4 | 64.4* | -44.2 | 0.4
O=C(C1CCN(S(=O)(=O)N2CCOCC2)CC1)N1CCOCC1 | 1 | -8.6 | -4.0 | 1.1
CC1Cc2ccccc2N1C(=O)CCS(=O)(=O)c1cccs1 (stereo not given) | 0.8 | 51.6* | 22.9 | 0.5
O=[N+]([O-])c1ccc(Nc2ccc3ccccc3c2)nc1 | 1 | 8.7 | -2.1 | 0.9
Cc1ccc2[nH]c3c(c2c1)CN(C(=O)CN1CCN(c2ccccn2)CC1)CC3 | 0.8 | 11.1 | 20.9 | 0.9
Cc1ccc(C2/C(=C(\O)c3ccc4c(c3)OCCO4)C(=O)C(=O)N2CCCN(C)C)o1 (stereo not given) | 1 | 4.1 | 3.2 | 1
Cc1nn2c(=O)cc(CSc3nc4ccccc4[nH]3)nc2s1 | 0.8 | 58.3* | 15.0 | 0.4
CCOc1cc(S(=O)(=O)N2CCN(c3ccc(F)cc3)CC2)c(OCC)cc1-n1cnnn1 | 0.8 | -4.4 | 18.0 | 1
Oc1cccc(C=NCc2ccccc2)c1O | 0.7 | -1.7 | 26.1 | 1
SMILES | CYP2C9 act | CYP2C19 inh | CYP2C9 inhib | CYP2C19 activ
CC(NC(=O)C1CCCN(C(=O)N(C)C)C1)c1ccccc1 (stereo not given) | 0.5 | 28.7 | 52.7* | 0.7
CCOC(=O)c1ccc(CC2S/C(=C(\C#N)C(C)=O)NC2=O)cc1 (stereo not given) | 0.4 | -0.8 | 62.0* | 1
CCOC(=O)c1ccc(S(=O)(=O)N2CCN(CC(=O)NC(=O)NC(C)(C)C)CC2)cc1 | 0.3 | -8.5 | 72.4* | 1.1
CCN(CC)CCOc1nnc(-c2ccc(C)cc2)c2ccccc12 | 0.8 | 4.7 | 16.0 | 1
O=C(Nc1cccnc1)C1CCCN(S(=O)(=O)c2ccccc2)C1 (stereo not given) | 0.6 | 64.5* | 42.0 | 0.4
Cc1ccc2[nH]c3c(c2c1)CN(C(=O)CN1CCN(Cc2ccc4c(c2)OCO4)CC1)CC3 | 0.4 | 62.4* | 62.2* | 0.4
CC(=O)Nc1ccc(NC(=O)c2ccccc2CC[N+](=O)[O-])cc1 | 1 | -10.0 | -4.8 | 1.1
CC(=O)Nc1ccc(S(=O)(=O)Oc2cccc(N3C(=O)C4CC=CCC4C3=O)c2)cc1 (stereo not given) | 0.4 | 42.7 | 58.6* | 0.6
COc1ccc(C2NC(=S)N3C(c4ccc(OC)cc4)NC(=S)N23)cc1 (stereo not given) | 0.7 | 51.1* | 28.2 | 0.5
O=C1CCC([N+](=O)[O-])C(c2ccc(Cl)cc2)N1 (stereo not given) | 1.1 | -4.7 | -5.5 | 1
CC(=O)Nc1ccc2nc(SCC(=O)Nc3ccc(N4CCOCC4)c(Cl)c3)sc2c1 | 0.2 | 44.9 | 76.3* | 0.6
CCOC(=O)CCCCC(=O)c1[nH]c(=O)[nH]c1Cn1ccnc1 | 0.7 | 36.3 | 28.5 | 0.6
Cc1cccc(/C=C2\CCC(=C3SCCCS3)C2=O)c1 | 1.1 | 3.9 | -9.3 | 1
CCOC(=O)C1CCN(C(=O)CSc2n[nH]c(=O)[nH]c2=O)CC1 | 1.1 | -15.8 | -10.6 | 1.2
C=CCOC(=O)C1=C(C)NC(SCC)=C(C#N)C1c1ccc(Cl)cc1 (stereo not given) | 0.1 | 53.2* | 85.9* | 0.5
CC(C)N(C(=O)CN1C(=O)NC2(CCCCCC2)C1=O)C(C)C | 1.1 | -5.8 | -10.4 | 1.1
COc1ccc(N(CC(=O)NN=C2CCCCCCC2)S(=O)(=O)c2ccccc2)cc1 | 0.6 | 32.3 | 43.2 | 0.7
Cc1ccc(-n2nc(C)c3c2OC(N)=C(C#N)C3c2ccccc2F)cc1 (stereo not given) | 0.6 | -7.0 | 44.3 | 1.1
COC(=O)[C@H](C)NC(=O)Nc1cccc(C)c1 | 0.9 | -0.7 | 6.0 | 1
COc1ccccc1CC(=O)N1CCN(c2cccc(C(F)(F)F)c2)CC1 | 2* | 72.3* | -104.2 | 0.3
CNc1nc(Cl)nc(NC(C)(C)C)n1 | 2.7* | 13.6 | -172.8 | 0.9
COc1ccccc1-c1nnc(SCC(=O)NC2CCCCC2)o1 | 1.9 | 53.8* | -93.4 | 0.5
C/C=C/CSc1nc2c(c(=O)[nH]c(=O)n2C)n1Cc1ccc(C)cc1 | 1 | -14.1 | -2.7 | 1.1
CC(=O)N1CCN=C1SCc1ccc(Br)cc1 | 0.4 | 53.8* | 62.1* | 0.5
N#CCCN1CCN(S(=O)(=O)c2ccc3c(c2)OCCCO3)CC1 | 0.9 | 81.7* | 8.1 | 0.2
SMILES | CYP2C9 act | CYP2C19 inh | CYP2C9 inhib | CYP2C19 activ
Cc1[nH]cnc1CSCCN | 0.3 | -6.4 | 73.6* | 1.1
Cn1nnnc1SCc1nnc(-c2ccccc2Br)o1 | 1.1 | 65.0* | -5.8 | 0.3
CCCSc1nnc(NC(=O)Nc2ccc(F)cc2)s1 | 0.7 | 14.7 | 29.0 | 0.9
COc1ccc(C(OC(=O)c2ccco2)C(=O)NCC2CCCO2)cc1 (stereo not given) | 0.8 | 40.0 | 21.2 | 0.6
O=C1C(C=NCc2ccncc2)=C(O)c2ccccc21 | 0.2 | 75.9* | 84.6* | 0.2
O=C(Nc1ccc(Br)cc1)c1cccn1-c1ncc(C(F)(F)F)cc1Cl | 0.7 | 24.9 | 31.5 | 0.8
O=C(NC1CCCCC1)N(Cc1ccc(F)cc1)Cc1nc2ccccc2c(=O)[nH]1 | 1.1 | 11.9 | -13.9 | 0.9

Screens: PubChem, Sanford-Burnham Center for Chemical Genomics
